In this assay the target is PEG-3 (UniProt Q6IN02). As to the kind of experiment: GAPDH versus PEG-3 reporter suppression – cell-based, luminescence, counter-screen for PEG-3 promoter inhibitor project, SAR follow-up (AID 651551). Conditions: HeLa PEG-Prom / GAPDH luciferase reporter, 6 or 24 h, run 3, 6 h; at 99 µM (top of the series). On the technique in general: A counterscreen serves to expose hits that act by an unwanted route or on another target.
For `Cc1cc(NC(=O)c2ccccc2)n(-c2nc3ccccc3n2C)n1`, the inhibition % (higher = more inhibition) stood at 40.4%.

As to `Cc1nc(NC(=O)c2ccccc2)sc1-c1csc(Nc2cccc(Cl)c2C)n1`, the inhibition % (higher = more inhibition) came to 49.3%. As for `CCCn1nc(C(=O)Nc2nc(-c3ccccn3)cs2)c2ccccc2c1=O`, the inhibition % (higher = more inhibition) was determined as 34.4%. For `Cc1cc(NC(=O)c2ccccc2C)n(-c2nc3ccccc3[nH]2)n1`, the inhibition % (higher = more inhibition) was determined as 53.8%. Consider `CCn1nc(C(=O)Nc2nc(-c3ccccn3)cs2)c2ccccc2c1=O`, for which the inhibition % (higher = more inhibition) was 39.7%. As for `O=C(Nc1nc(-c2ccccc2)cs1)c1nn(-c2ccccc2)c(=O)c2ccccc12`, the inhibition % (higher = more inhibition) amounted to 11.7%.

Regarding `COc1ccc(Cl)cc1Nc1nc(-c2sc(NC(=O)c3ccccc3)nc2C)cs1`, the inhibition % (higher = more inhibition) was 64.3%. Turning to `O=C(Nc1nccs1)c1nn(-c2ccccc2)c(=O)c2ccccc12`, the inhibition % (higher = more inhibition) came to 29.3%. `COCCCNC(=O)c1ccc(Cn2c(=O)c3ccccc3n(Cc3ccccc3C#N)c2=O)cc1`: the inhibition % (higher = more inhibition) was found to be 12.9%.

In the case of `O=C(Nc1nc2ccccc2s1)c1nn(-c2ccccc2)c(=O)c2ccccc12`, the inhibition % (higher = more inhibition) was -12.9%. In the case of `CCCn1nc(C(=O)Nc2nc(-c3ccncc3)cs2)c2ccccc2c1=O` it was 24.5%. Consider `COc1ccc(-n2nc(C(=O)NCC(=O)Nc3cc(OC)c(OC)c(OC)c3)c3ccccc3c2=O)cc1OC`, for which the inhibition % (higher = more inhibition) is 9.38%.

For the molecule `COc1ccc(-n2nc(C(=O)NCC(=O)Nc3cccc(OC)c3)c3ccccc3c2=O)cc1`, the inhibition % (higher = more inhibition) is -17.6%. With `Cc1cc(NC(=O)c2ccccc2C(F)(F)F)n(-c2nc3ccccc3[nH]2)n1`, the inhibition % (higher = more inhibition) is 83.9%. The value for `CCn1cc(C(=O)NCc2ccco2)c(=O)c2cc(S(=O)(=O)N3CCCC3)ccc21` was 15.2%; that for `CCCn1nc(C(=O)Nc2nc3ccccc3s2)c2ccccc2c1=O` was 36.4%. Consider `COc1ccc(-n2nc(C(=O)NCC(=O)Nc3ccc(OC)c(OC)c3)c3ccccc3c2=O)cc1`, for which the inhibition % (higher = more inhibition) came to 27%.

Consider `Cc1nc(NC(=O)c2ccccc2)sc1-c1csc(Nc2ccccc2)n1`, for which the inhibition % (higher = more inhibition) was 27%.

Regarding `Cc1nc(NC(=O)c2ccccc2)sc1-c1csc(Nc2ccccc2Cl)n1`, the inhibition % (higher = more inhibition) was found to be 19.9%.

With `COc1ccccc1Nc1nc(-c2sc(NC(=O)c3ccco3)nc2C)cs1`, the inhibition % (higher = more inhibition) was 15.2%. In the case of `Cc1cc(NC(=O)c2cccc(C)c2C)n(-c2nc3ccccc3[nH]2)n1` it was 61.3%. For `Cc1ccc(Cl)cc1Nc1nc(-c2sc(NC(=O)c3ccco3)nc2C)cs1`, the inhibition % (higher = more inhibition) came out at 50.8%. As to `Cc1cc(NC(=O)c2ccccc2)n(-c2nc3ccccc3[nH]2)n1`, the inhibition % (higher = more inhibition) came out at 76.2%.
